Assay outcomes as filed in PubChem.
Hits are enriched below; roughly 4.7% of the tested compounds scored in any of these assays.
D1 PAM – Potentiators of Human D1 Dopamine Receptor: qHTS; D(1A) dopamine receptor (Homo sapiens), P21728; HEK293 TREx D1 cells, calcium flux, dopamine EC20 potentiation; potentiation, % at 10 µM; actives 0.036% (n = 360,000); in the data active = potentiation above about 30%; also: 0% is about no effect
TRHR agonist – qHTS for Small Molecule Agonists and Allosteric Enhancers of Human TRH Receptor: Primary Screen for Agonists; activation, % at 2 µM; AID 493084, 2011; TRHR cells, calcium flux fluo-8, FDSS agonist mode; Thyrotropin-releasing hormone receptor (Homo sapiens), P34981; actives 0.18% (n = 360,000); also: 0% is about no effect
Target sequence (P34981 whole entry, looked up): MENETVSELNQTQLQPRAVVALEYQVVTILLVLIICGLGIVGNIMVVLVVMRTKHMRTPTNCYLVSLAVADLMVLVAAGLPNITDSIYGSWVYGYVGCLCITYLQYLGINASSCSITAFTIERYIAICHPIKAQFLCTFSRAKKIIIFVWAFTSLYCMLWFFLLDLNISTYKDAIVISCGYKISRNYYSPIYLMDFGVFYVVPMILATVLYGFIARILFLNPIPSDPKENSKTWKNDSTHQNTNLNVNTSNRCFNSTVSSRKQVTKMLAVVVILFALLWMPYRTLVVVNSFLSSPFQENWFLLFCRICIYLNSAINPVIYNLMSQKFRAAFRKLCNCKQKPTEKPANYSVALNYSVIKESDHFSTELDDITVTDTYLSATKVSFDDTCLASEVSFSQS
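TRHR-expressing cells loaded with fluo-8 calcium dye; 23 nL library compound pin-transferred, kinetic FDSS fluorescence (Ex 480/Em 530) recorded about 180 s for agonist-induced calcium release, before a 10 nM TRH EC20 addition for potentiator mode.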
D1 antag – Antagonist of Human D 1 Dopamine Receptor: qHTS | D(1A) dopamine receptor (Homo sapiens), P21728 | HEK293 TREx D1 cells, calcium flux, dopamine EC80; hits give low values | activity change, negative = inhibition, % at 10 µM | actives 3.2% (n = 360,000); in the data active = activity change below about -30%; also: % is scaled to controls: 0 for no effect and ±100 for the full control effect
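HEK293 T-REx cells expressing inducible, force-coupled D1 receptor; no-wash Ca dye, 30–90 min RT. Cmpd → 180 s read at 1 Hz → EC80 DA → 180 s read.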
TRHR enhancer – qHTS for Small Molecule Agonists and Allosteric Enhancers of Human TRH Receptor: Primary Screen for Enhancers. enhancement, % at 2 µM. TRHR cells, fluo-8 calcium fluorescence, EC20 TRH enhancement. actives 0.66% (n = 360,000). Thyrotropin-releasing hormone receptor (Homo sapiens), P34981; in the data active = enhancement above about 30%; also: 0% is about no effect
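Enhancer read-out: after compound pinning and an initial kinetic agonist-mode read, an EC20 of TRH (10 nM final) was injected and fluo-8 calcium signal (Ex 480/Em 530) followed at 1 s/cycle for 100 cycles in TRHR-expressing cells.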
D1 ag – Allosteric Agonists of the Human D1 Dopamine Receptor: qHTS | HEK293 T-REx D1 cells, calcium flux, agonist mode | activation, % at 2 µM | actives 1% (n = 360,000) | D(1A) dopamine receptor (Homo sapiens), P21728; also: 0% is about no effect
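Agonism was scored from calcium flux recorded over 180 s (1 read/s) after pintool compound addition, following a 10-cycle baseline. Cells were inducible force-coupled HEK293 TREx D1, plated overnight at 30 C and loaded with no-wash calcium dye.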
* marks the source's active call; other numbers are inactive results; ! = not active in a repeat. Rule as the data show it, unless noted: active = activation above about 30%; inactive = the rest.

`Cc1cccc(C)c1NC(=O)/C(C#N)=C/c1ccsc1` gave D1 PAM 5, TRHR agonist 0, D1 antag -35*, TRHR enhancer -2 and D1 ag 3.
`Cc1c(C)c2ccc(Oc3ccc([N+](=O)[O-])cc3C(F)(F)F)c(C)c2oc1=O` gave D1 PAM -4, TRHR agonist 0, D1 antag -33*, TRHR enhancer -1 and D1 ag 3.
For COc1ccc(CCNC(=O)CSc2cn(CCNC(=O)c3ccccc3F)c3ccccc23)cc1OC the results were D1 PAM -3, TRHR agonist -2, D1 antag 19, TRHR enhancer 0 and D1 ag 6.
`CCOC(=O)CCn1c(=O)c2cccn2c2cccnc21` gave D1 PAM -3, TRHR agonist 0, D1 antag 3, TRHR enhancer 9 and D1 ag 3.
Screening CC(Oc1ccccc1)C(=O)Nc1ccc(C(N)=O)cc1 (stereo not given) returned D1 PAM 4, TRHR agonist 0, D1 antag -27, TRHR enhancer 24 and D1 ag 13.
CC(=O)c1cc2c(cc1NC(=O)c1cnn(-c3ccc(C)cc3)c1-n1cccc1)OCO2 was read as D1 PAM 0, TRHR agonist 1, D1 antag -4, TRHR enhancer 11 and D1 ag 0.
COCCCNC(=S)N1CCCN(c2nc3cc(C)c(C)cc3cc2C#N)CC1 was read as D1 PAM -1, TRHR agonist -1, D1 antag 7, TRHR enhancer 2 and D1 ag 0.
`COc1ccc(CCNC(=O)CCS(=O)(=O)c2ccc3c(c2)NC(=O)CS3)cc1OC` gave D1 PAM 5, TRHR agonist 1, D1 antag 8, TRHR enhancer 1 and D1 ag 4.
`COc1cc(/C=C2/SC(=S)N(CC(=O)NC(C)(C)C)C2=O)cc(OC)c1OC` gave D1 PAM -5, TRHR agonist 2, D1 antag -4, TRHR enhancer 28 and D1 ag 5.
For O=C(Nc1ccc(-c2csc(Nc3ccccc3)n2)cc1)c1cccc(C(F)(F)F)c1 the results were D1 PAM -5, TRHR agonist 0, D1 antag -47*, TRHR enhancer 1 and D1 ag 3.
O=C(Nc1nnc(S(=O)(=O)N2CCCCCC2)s1)c1ccc(Cl)cc1 was read as D1 PAM 8, TRHR agonist 1, D1 antag 4, TRHR enhancer 37*! and D1 ag 8.
CCCCc1c(C)nc(Nc2ccc(OC)cc2)[nH]c1=O was read as D1 PAM -1, TRHR agonist 0, D1 antag -37*, TRHR enhancer 7 and D1 ag 1.
For Cc1ccc(Cn2ccnc2SCC(=O)Nc2ccc3c(c2)OCO3)cc1 the results were D1 PAM -2, TRHR agonist -1, D1 antag 11, TRHR enhancer 0 and D1 ag -1.
Cn1c(=O)n(C)c2cc(N3CCCC3)c(NC(=O)Nc3ccccc3)cc21 was read as D1 PAM -1, TRHR agonist 1, D1 antag -11, TRHR enhancer -7 and D1 ag 0.
CCOC(=O)c1c(C)oc2ncnc(N3CCN(c4ccccc4)CC3)c12 was read as D1 PAM 1, TRHR agonist -2, D1 antag -45*, TRHR enhancer 3 and D1 ag -1.
Screening COc1cc([N+](=O)[O-])cc(/C=C2/SC(=S)N(Cc3ccccc3)C2=O)c1O returned D1 PAM 0, TRHR agonist 24, D1 antag -3, TRHR enhancer 2 and D1 ag 110*.
For COc1ccc(CCNC(=O)c2ccc3c(c2)NC(=O)CS3)cc1OC the results were D1 PAM -1, TRHR agonist 0, D1 antag -33*, TRHR enhancer 2 and D1 ag 1.
COc1ccc(NS(=O)(=O)c2cccc(C(=O)N(C)Cc3cccs3)c2)cc1 was read as D1 PAM -8, TRHR agonist -1, D1 antag -25, TRHR enhancer 5 and D1 ag 17.
Screening Cc1oc2ncn(CC(C)C)c(=O)c2c1C(=O)NCCc1ccc(Cl)cc1 returned D1 PAM 1, TRHR agonist -1, D1 antag -2, TRHR enhancer 11 and D1 ag 2.
Screening CCN(CC)S(=O)(=O)c1cc(C)ccc1SC returned D1 PAM 5, TRHR agonist 0, D1 antag -38*, TRHR enhancer -8 and D1 ag 0.
CC(=O)Nc1ccc(NC(=O)CN(C)S(=O)(=O)c2ccc3nc(C)sc3c2)cc1 was read as D1 PAM -1, TRHR agonist 0, D1 antag -1, TRHR enhancer -2 and D1 ag 3.
CCN(CC)S(=O)(=O)c1cc(NC(=O)NCCCl)ccc1C was read as D1 PAM 4, TRHR agonist -1, D1 antag -3, TRHR enhancer -1 and D1 ag 2.
`COc1cc(/C=C/C(=O)CC(=O)/C=C/c2ccc(O)c(OC)c2)ccc1O` gave D1 PAM -2, TRHR agonist 107*, D1 antag -59*, TRHR enhancer -3 and D1 ag 334*.
COc1ccc(CCNC(=O)CCSCc2ccccc2Cl)cc1OC was read as D1 PAM -2, TRHR agonist -1, D1 antag -9, TRHR enhancer 2 and D1 ag -1.
CC(=O)Oc1ccc(Cl)cc1/C=C/c1cc(OC(C)=O)c2ccccc2n1 was read as D1 PAM -13, TRHR agonist -1, D1 antag -63*, TRHR enhancer 0 and D1 ag 1.
For CCn1cc(CN2CCCC(CO)(Cc3ccc(F)cc3)C2)c2ccccc21 (stereo not given) the results were D1 PAM -3, TRHR agonist 1, D1 antag -17, TRHR enhancer 4 and D1 ag 31*.
Screening CCN(CC)C(=O)c1cc(S(=O)(=O)N2CCCCC2)c[nH]1 returned D1 PAM -3, TRHR agonist 1, D1 antag -36*, TRHR enhancer -1 and D1 ag 8.
